# Screening data from PubChem.
# GBA activity: Glucocerebrosidase; Lysosomal acid glucosylceramidase (Homo sapiens), P04062; Potency, µM; purified enzyme, resorufin glucoside fluorescence (screen aimed at inhibitors), 20 min; 48,000 tested, 1.1% active; in the data active = potency below about 15 µM; inconclusive = mostly about 16 µM to 33 µM;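 note: the screen sought inhibitors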
# Target sequence (P04062 whole entry, looked up): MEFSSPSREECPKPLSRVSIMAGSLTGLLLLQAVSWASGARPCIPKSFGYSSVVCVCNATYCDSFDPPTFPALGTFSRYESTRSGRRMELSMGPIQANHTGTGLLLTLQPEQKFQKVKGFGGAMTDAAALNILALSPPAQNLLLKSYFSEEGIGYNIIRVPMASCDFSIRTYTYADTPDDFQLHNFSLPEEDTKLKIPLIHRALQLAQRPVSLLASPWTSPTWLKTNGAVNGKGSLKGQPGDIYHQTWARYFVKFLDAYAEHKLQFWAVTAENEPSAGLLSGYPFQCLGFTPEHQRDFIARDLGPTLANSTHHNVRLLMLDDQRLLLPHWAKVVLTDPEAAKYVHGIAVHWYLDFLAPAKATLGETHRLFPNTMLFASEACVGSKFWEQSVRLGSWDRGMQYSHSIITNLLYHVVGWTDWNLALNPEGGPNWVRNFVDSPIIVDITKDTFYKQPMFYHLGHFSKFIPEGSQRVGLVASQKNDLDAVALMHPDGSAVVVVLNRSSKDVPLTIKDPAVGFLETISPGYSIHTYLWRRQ
#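 Compounds titrated against 0.2 nM normal enzyme, 30 uM resorufin beta-D-glucopyranoside substrate, citrate/phosphate buffer with taurocholate and tween-20, pH 5.9. Reaction ran 20 min at room temperature; fluorescence (Ex 548/Em 600) gave AC50.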
# HEK293 cAMP ctrl: qHTS Assay for Agonists of the Thyroid Stimulating Hormone Receptor: Activators of Intracellular cAMP Concentrations in Parental HEK 293; parental HEK293 CNG cAMP sensor, membrane potential fluorescence; Potency, µM (doses to about 57.1 µM), for the others: at the top dose activation, usual class: activators; 73,000 tested, 2.5% active; AID 938, 2007; note: % of control where 0% means no effect; nearly all actives have a fitted effect of over 55% in size
#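 Parental HEK 293 cells stably expressing a cAMP-gated CNG channel were loaded with membrane potential dye containing 100 uM RO 20-1724 for 60 min. Compound added for 30 min; depolarization read as fluorescence intensity at 590 nm.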
# TSHR agonist: qHTS Assay for Agonists of the Thyroid Stimulating Hormone Receptor. Potency, µM (series often up to 57.1 µM), inactives show at the highest dose activation, usual class: activators. HEK293-CNG-TSHR cells (CNG channel as cAMP sensor), membrane potential dye, cAMP. 73,000 tested, 0.48% active. Thyrotropin receptor (Homo sapiens), P16473; active = well fitted activation curve with a large enough effect in the main read-out, with a control signal flat, not every such curve was filed as active; inconclusive = small, poorly fitted or top-dose-only effect, or a change in a side signal; inactive = no such curve, though single readings can be large or run the other way; % of control where 0% means no effect;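 note: the control signal comes from parental cells without the receptor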
#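 cAMP rise detected as CNG-channel membrane depolarization by fluorescent dye (emission 590 nm), 30 min after compound, following 60 min dye loading containing 100 uM RO 20-1724 at room temperature. Cells: TSHR/CNG HEK 293, with parental CNG HEK 293 as control.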
# FLuc inh: qHTS Assay for Inhibitors of Firefly Luciferase; purified firefly luciferase, luminescence, 8 min; Potency, µM (doses to about 57.1 µM), for inactives: at the highest dose activity change, negative = inhibition, most hits filed as inhibitors; 72,000 tested, 2.2% active; AID 411, 2009; note: % is set by controls: 0 for no effect and ±100 for the full control effect; nearly all actives have a fitted effect of over 40% in size
#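 Luminescence read-out after 8 min at room temperature; enzyme reaction used luciferin plus 10 uM ATP (linear range) in imidazole buffer pH 7.2 with KCl, MgCl2, Tween 20 and BSA. Each sample was run as a titration.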
# Bst PK mod: Pyruvate Kinase | purified pyruvate kinase, luminescence ATP production; ribose 5-phosphate activator present at AC10 | Potency, µM | 51,000 tested, 1.2% active; in the data active = potency below about 11 µM; inconclusive = mostly about 12 µM to 25 µM;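 the screen sought inhibitors and activators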;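 note: scaled between full activation by ribose 5 phosphate and full inhibition by luteolin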
# * marks the source's active call; other numbers are inactive results; i = inactive; ? = inconclusive; . = no result shown; ! = not confirmed by another sample; [ ] = another dose, or the depositor's remark. The list is not random: actives were taken first. Their share in the collection is about 5.8%. Unless noted, calls come from the whole dose curve; as a rule, active = well fitted curve in the direction sought with a large enough effect; inconclusive = small, poorly fitted or top-dose-only effect, or another doubt; inactive = no such curve, though single readings can be large; an effect the other way counts as inactive or inconclusive. Potency is the fitted concentration of half-maximal effect.
SMILES,GBA activity,HEK293 cAMP ctrl,TSHR agonist,FLuc inh,Bst PK mod
Cc1ccnc(NC(=O)Nc2cccc(F)c2)c1,>76.9,6.1%,-5.5%,3.16µM*,i
O=C(c1cccc(F)c1)N1CCC2(CCCN(c3ccccc3)C2)CC1,.,?,?,0.7%[11.4 µM],.
CCOc1ccc(Nc2cc(C)nc(-n3nc(C)cc3C)n2)cc1,>76.9,?,?,0.7%,6.27*
O=C(O)C1CC(=O)N(CCC23CC4CC(CC(C4)C2)C3)C(=Nc2ccccc2)S1 (stereo not given),.,3.3%,5.1%,.,.
COc1cccc2sc(Nc3nnc(-c4ccccc4Cl)o3)nc12,.,11.0%,-8.3%,15.8µM*,.
O=C(COc1ccc(F)cc1)Nc1nccs1,.,16.8%,-8.1%,12.6µM*,.
Cc1ccc(C)c(OCC(O)CN2C(C)CCCC2C)c1 (stereo not given),>76.9,?,?,-1.2%,>57
c1ccc(COc2ccc(OCCOCCn3cncn3)cc2)cc1,>76.9,-1.4%,-5.4%,15.8µM*,.
O=C(c1cc(-c2ccc3c(c2)OCO3)on1)N1CCOCC1,>76.9,3.4%,0.8%,7.94µM*,?
N#Cc1cccc(-c2ccc3ncnc(NCCN4CCOCC4)c3c2)c1,.,27.6%,8.2%,-2.0%[2.29 µM],.
Cn1ccc2cc3c(cc21)CCN3C(=O)Nc1cccnc1,.,-12.1%,-13.7%,25.1µM*!,.
CN(C)c1ncc2nc(-c3cccs3)c(=O)n(CCC#N)c2n1,.,7.6%,6.7%,0.2%[11.4 µM],.
O=c1c(-c2cc(F)cc(F)c2)nc2cnc(N3CCOCC3)nc2n1CCc1ccccc1,.,11.8%,11.4%,-0.5%[11.4 µM],.
CCN1C(C)=C(C(=O)OC)C(c2ccccc2)N2C(=O)[C@](O)(C(=O)OC)CC(C(C)=O)=C12 (stereo not given in full),.,-1.4%[11.4 µM],-4.9%[11.4 µM],.,.
O=C(COc1ccc(Cl)cc1)Nc1ccccc1N1CCOCC1,>76.9,15.8µM*,?,2.2%,>57
CS(=O)(=O)Nc1cccc(-c2nc(NCc3cccs3)c3ccccc3n2)c1,.,?,?,-3.4%[2.29 µM],.
O=C(Nc1cccnc1)c1cc(-c2ccc3c(c2)OCO3)on1,>76.9,4.9%,2.1%,0.794µM*,.
S=c1nc(-c2ccccc2)n(Cc2ccco2)c2c1CCCC2,.,43.0%,5.01µM*,.,.
C[C@@H]1C[C@@H]2[C@H]3CCC4=CC(=O)C=C[C@]4(C)[C@]3(Cl)[C@@H](O)C[C@@]2(C)[C@@]1(O)C(=O)CO,.,9.7%,6.7%,-6.7%,.
N#Cc1cc2cc3c(cc2nc1N1CCCCC1)OCCO3,>76.9,?,?,12.6µM*,>57
CSc1cccc(NC(=O)Nc2ccccc2)c1,.,9.9%[11.4 µM],2.5%[11.4 µM],10µM*,.
CCOC(=O)c1cc2c(ccn2C)n1Cc1ccccc1C,>76.9,25.1µM*,?,-0.8%,>57
c1ccc2c(N3CCCC3)nc(-c3ccncc3)nc2c1,>76.9,?,?,1.4%,i
Cc1[nH]c2ccc(F)cc2c(=O)c1SC(F)(F)C(F)F,9.46*,2.5%,-2.3%[11.4 µM],1.9%,>57
c1ncc(CC2CCNCC2)[nH]1,.,0.3%,5.8%,1.2%,.
SMILES,GBA activity,HEK293 cAMP ctrl,TSHR agonist,FLuc inh,Bst PK mod
Cc1cccc(C(C)C)c1-n1nnnc1-c1ccccc1,.,20µM*,?,-10.2%,.
c1cncc(Nc2nc(-c3cccnc3)cs2)c1,?,-15.8%,-18.3%,-2.7%,.
CCCC(c1nnnn1C1CCCC1)N1CCN(C(=O)c2ccco2)CC1 (stereo not given),>76.9,15.8µM*,?,1.3%,>57
CC(=O)c1c(C(C)=O)c(C)n(Cc2ccc3c(c2)OCO3)c1C,>76.9,12.6µM*,?,3.8%,>57
CCOC(=O)c1c(C)oc2cc(Br)c(O)c(Br)c12,.,11.0%,25.1µM*,-0.3%,.
Nc1nc(CN2CCN(c3cccc(Cl)c3)CC2)nc(N2CCCc3ccccc32)n1,13.8*,17.4%,.,-1.1%,>57
O=C(Nc1cccc(C(F)(F)F)c1)c1cc(-c2cccs2)on1,4.85*,15.1%,-0.6%,-9.9%,>57
O=C(O)C(Cl)(c1ccccc1)c1ccccc1,.,25.4%[11.4 µM],-0.7%[11.4 µM],0.7%[11.4 µM],.
CCn1c(SCc2nnc(-c3ccccc3)o2)nc2c1c(=O)n(C)c(=O)n2C,>76.9,13.5%,0.7%,1.3%,>57
CN(C)CCOC(=O)c1ccc(N)cc1,.,5.4%[11.4 µM],4.2%[11.4 µM],0.0%[11.4 µM],.
O=C(CSc1nc2scc(-c3ccco3)c2c(=O)n1-c1ccccc1)NCC1CCCO1 (stereo not given),>76.9,17.7%,31.6µM*,-3.0%,>57
Cn1c(SCc2nc3ccccc3n2CCO)nc2ccccc21,>76.9,-8.6%,-2.3%,-3.2%,>57
COc1cccc(C=NC=Nc2cccc(OC)c2)c1,.,17.3%,22.7%,0.2%,.
O=c1c(-c2ccc(Cl)cc2)nc2cnc(Nc3ccccc3)nc2n1C[C@H]1CCCO1,.,12.4%,3.9%,0.7%[11.4 µM],.
CCOC(=O)N1CCc2c(sc3c2C(=O)NC(c2ccccc2)N3)C1 (stereo not given),4.02*,?,?,-13.3%,i
c1ccc(Nc2nc(-c3cccs3)cs2)nc1,>76.9,-19.4%,-12.0%,5.01µM*,3.56*
c1ccc(CC2CCN(C(c3cccs3)c3nnnn3C3CCCC3)CC2)cc1 (stereo not given),.,?,?,-0.2%,>57
CC(=O)Nc1cccc(NC(=O)c2c(-c3c(Cl)cccc3Cl)noc2C)c1,.,-11.7%[11.4 µM],2µM*,0.5%,.
Cc1cc2nc(SCCN3CCCC3)[nH]c2cc1C,.,?,?,-8.5%,.
CCOc1ccc2nc3sc(C(=O)N4CCN(C)CC4)c(N)c3cc2c1,>76.9,-6.6%,-9.0%,-9.7%,.
CN(Cc1ccccc1)Cn1ccnc1,.,14.6%[11.4 µM],9.5%[11.4 µM],0.7%[11.4 µM],.
COc1ccccc1-c1nn2c(C3COc4ccccc4O3)nnc2s1 (stereo not given),>76.9,25.1µM*,?,-3.9%,>57
Cc1ccc(-c2nnc(-c3cccc(Br)c3)o2)cc1,.,.,.,-28.3%[25.5 µM],.
O=C(CSc1nc2ccccc2[nH]1)c1ccc2c(c1)OCO2,>76.9,3.1%,3.0%,-11.6%,>57
CN1CCc2nc(N)nc(-c3nc(N)nc4c3CN(C)CC4)c2C1,.,2.6%[11.4 µM],3.6%[11.4 µM],2.0%[11.4 µM],.
SMILES,GBA activity,HEK293 cAMP ctrl,TSHR agonist,FLuc inh,Bst PK mod
Cn1c(/N=C/c2cccs2)nc2ccccc21,.,27.3%,6.0%,.,.
Brc1ccc(-c2cnnc(N3CCCC3)n2)cc1,.,.,.,-1.3%[25.5 µM],2.4*
COc1ccc(CNc2cc(-c3ccoc3)ncn2)c(OC)c1,.,4.7%,.,-3.9%[2.29 µM],.
O=C(CC(=O)c1ccccc1)Nc1ccc2c(c1)OCCO2,>76.9,3.7%,-0.7%[11.4 µM],20µM*,.
COc1ccc(-c2nnc3sc(CN4C(=O)c5ccccc5C4=O)nn23)cc1,.,12.0%,15.8µM*,0.2%,>57
Cc1cccc2nc(=S)n(C(=O)c3ccco3)n12,>76.9,-1.9%,-6.5%,2µM*,?
O=C(Nc1nc2c(Cl)cccc2s1)c1ccc(Br)o1,>76.9,?,?,-10.9%,>57
COc1cc(-c2nnc(SCc3c(F)cccc3Cl)o2)cc(OC)c1OC,.,31.6µM*,?,0.3%,.
